Binding signal data for 1 sequence are collected here from PMC7862700, “An all-to-all approach to the identification of sequence-specific readers for epigenetic DNA modifications on cytosine”.

What all share (test): DAPPL (digital affinity profiling via proximity ligation, sequencing); 10 mM Tris-HCl pH 7.5, 50 mM NaCl, 1 mM DTT, 4% glycerol, room temperature, 30 min; GST-TFs on glutathione beads, 16-mer random dsDNA library, 0.1% formaldehyde crosslink after washing; high values mean tight binding
One assay has as its target T1, FEV (Homo sapiens, UniProt Q99581 1-238).
T1 sequence: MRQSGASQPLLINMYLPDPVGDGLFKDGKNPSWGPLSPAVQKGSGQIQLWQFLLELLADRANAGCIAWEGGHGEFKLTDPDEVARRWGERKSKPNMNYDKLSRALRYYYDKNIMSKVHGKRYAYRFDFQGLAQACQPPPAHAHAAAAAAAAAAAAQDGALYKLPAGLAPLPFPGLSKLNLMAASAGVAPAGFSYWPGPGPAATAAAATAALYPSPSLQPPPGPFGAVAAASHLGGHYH
Conditions: protein: recombinant; tags: N-terminal GST; dsDNA, one strand shown. A digest of the protocol:
(§1)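 After expression in yeast as GST fusions, human transcription factors were bound to glutathione beads, DNA-barcoded and mixed with a tag-only sample. The pools were incubated with 200 nmole of a 16-mer random double-stranded DNA library in Tris/NaCl/DTT/glycerol buffer (30 min, room temperature), washed and crosslinked with 0.1% formaldehyde. Proximity ligation with BsaI/T4 ligase ran for 1 h at 37 °C, before PCR amplification and sequencing on an Illumina NextSeq500. Binding signal is a hexamer's read frequency for a factor divided by its frequency for the tag-only sample.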

The target of a further assay is ETV5 (Homo sapiens, UniProt P41161 1-510). Conditions: protein: recombinant; tags: N-terminal GST; dsDNA, one strand shown. The method, boiled down: as §1
A further assay addresses HSF1 (Homo sapiens, UniProt Q00613 1-529). Conditions: protein: recombinant; tags: N-terminal GST; chain copies: 3; dsDNA, one strand shown. The method, boiled down:
as §1

The target of another assay is T2, SPIC (Homo sapiens, UniProt Q8N5J4 1-248).
T2 sequence: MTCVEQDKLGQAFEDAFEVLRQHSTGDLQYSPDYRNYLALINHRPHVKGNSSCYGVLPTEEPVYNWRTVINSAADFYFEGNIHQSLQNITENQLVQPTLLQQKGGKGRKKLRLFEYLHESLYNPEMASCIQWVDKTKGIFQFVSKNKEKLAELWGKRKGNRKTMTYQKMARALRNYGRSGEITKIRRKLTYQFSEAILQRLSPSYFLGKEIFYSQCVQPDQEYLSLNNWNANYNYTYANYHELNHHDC
The note with it: protein: recombinant; tags: N-terminal GST; dsDNA, one strand shown. A digest of the protocol: as §1

In the next assay the target is ELF4 (Homo sapiens, UniProt Q99607 1-663). Conditions: protein: recombinant; tags: N-terminal GST; dsDNA, one strand shown. A digest of the protocol: as §1
In the next assay the target is T3, ELK4 (Homo sapiens, UniProt P28324-2 1-405).
T3 sequence: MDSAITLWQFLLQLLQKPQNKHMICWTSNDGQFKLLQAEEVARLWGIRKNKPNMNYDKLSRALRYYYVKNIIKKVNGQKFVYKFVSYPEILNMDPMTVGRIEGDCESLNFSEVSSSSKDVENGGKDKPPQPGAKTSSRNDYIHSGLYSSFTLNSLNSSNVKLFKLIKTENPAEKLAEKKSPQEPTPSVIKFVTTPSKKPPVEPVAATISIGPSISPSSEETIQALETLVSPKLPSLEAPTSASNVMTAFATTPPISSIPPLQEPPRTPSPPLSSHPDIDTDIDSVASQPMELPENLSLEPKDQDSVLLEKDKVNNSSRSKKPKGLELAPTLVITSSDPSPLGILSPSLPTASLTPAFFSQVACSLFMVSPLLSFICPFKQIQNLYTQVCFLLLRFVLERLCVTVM
The note with it: protein: recombinant; tags: N-terminal GST; dsDNA, one strand shown. The method, boiled down:
as §1

A further assay has as its target T4, ETV2 (Homo sapiens, UniProt O00321 1-342).
T4 sequence: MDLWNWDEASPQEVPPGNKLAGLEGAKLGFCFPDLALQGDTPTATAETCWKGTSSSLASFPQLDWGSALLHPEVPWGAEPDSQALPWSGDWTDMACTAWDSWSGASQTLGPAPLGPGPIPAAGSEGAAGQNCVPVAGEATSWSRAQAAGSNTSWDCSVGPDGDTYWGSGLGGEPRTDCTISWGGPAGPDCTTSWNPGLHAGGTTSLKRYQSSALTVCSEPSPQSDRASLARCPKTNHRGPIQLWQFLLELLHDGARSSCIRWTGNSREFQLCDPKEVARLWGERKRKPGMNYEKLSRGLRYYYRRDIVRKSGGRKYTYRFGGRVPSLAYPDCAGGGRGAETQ
The note with it: protein: recombinant; tags: N-terminal GST; dsDNA, one strand shown. The method, boiled down: as §1

The next assay addresses T5, ELF3 (Homo sapiens, UniProt P78545 1-371).
T5 sequence: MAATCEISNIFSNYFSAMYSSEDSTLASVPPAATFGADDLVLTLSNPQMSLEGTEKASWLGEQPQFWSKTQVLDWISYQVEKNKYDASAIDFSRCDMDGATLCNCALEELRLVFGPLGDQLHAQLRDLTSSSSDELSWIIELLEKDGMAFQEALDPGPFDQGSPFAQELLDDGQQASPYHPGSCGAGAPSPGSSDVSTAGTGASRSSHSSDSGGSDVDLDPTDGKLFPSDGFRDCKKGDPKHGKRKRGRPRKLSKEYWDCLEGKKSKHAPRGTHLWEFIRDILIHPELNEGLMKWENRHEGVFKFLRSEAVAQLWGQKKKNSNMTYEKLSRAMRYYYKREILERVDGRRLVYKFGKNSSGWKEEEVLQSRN
The note with it: protein: recombinant; tags: N-terminal GST; dsDNA, one strand shown. The method, boiled down:
as §1

In a further assay the target is CRX (Homo sapiens, UniProt O43186 1-299). The note with it: protein: recombinant; tags: N-terminal GST; dsDNA, one strand shown. A digest of the protocol:
as §1

Another assay deals with ETV1 (Homo sapiens, UniProt P50549 1-477). The note with it: protein: recombinant; tags: N-terminal GST; dsDNA, one strand shown. The method, boiled down:
as §1

Another assay deals with T6, ERF (Homo sapiens, UniProt P50548 1-548).
T6 sequence: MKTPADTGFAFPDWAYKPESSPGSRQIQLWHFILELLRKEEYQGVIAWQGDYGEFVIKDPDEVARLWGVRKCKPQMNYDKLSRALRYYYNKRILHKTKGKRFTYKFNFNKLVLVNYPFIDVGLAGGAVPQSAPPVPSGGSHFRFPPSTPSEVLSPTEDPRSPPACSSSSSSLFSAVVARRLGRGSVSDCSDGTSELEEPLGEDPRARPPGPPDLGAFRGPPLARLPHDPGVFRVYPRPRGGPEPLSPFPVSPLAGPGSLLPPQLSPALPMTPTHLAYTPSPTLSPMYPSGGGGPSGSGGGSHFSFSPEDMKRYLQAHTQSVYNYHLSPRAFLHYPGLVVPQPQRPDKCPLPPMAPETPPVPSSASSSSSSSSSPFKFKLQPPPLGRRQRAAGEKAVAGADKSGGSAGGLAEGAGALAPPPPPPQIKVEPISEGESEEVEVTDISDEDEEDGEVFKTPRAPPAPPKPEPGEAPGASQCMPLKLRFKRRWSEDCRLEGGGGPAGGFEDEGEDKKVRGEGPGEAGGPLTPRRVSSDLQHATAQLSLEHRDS
The note with it: protein: recombinant; tags: N-terminal GST; dsDNA, one strand shown. A digest of the protocol:
as §1

Another assay has as its target T7, ETV3L (Homo sapiens, UniProt Q6ZN32 1-361).
T7 sequence: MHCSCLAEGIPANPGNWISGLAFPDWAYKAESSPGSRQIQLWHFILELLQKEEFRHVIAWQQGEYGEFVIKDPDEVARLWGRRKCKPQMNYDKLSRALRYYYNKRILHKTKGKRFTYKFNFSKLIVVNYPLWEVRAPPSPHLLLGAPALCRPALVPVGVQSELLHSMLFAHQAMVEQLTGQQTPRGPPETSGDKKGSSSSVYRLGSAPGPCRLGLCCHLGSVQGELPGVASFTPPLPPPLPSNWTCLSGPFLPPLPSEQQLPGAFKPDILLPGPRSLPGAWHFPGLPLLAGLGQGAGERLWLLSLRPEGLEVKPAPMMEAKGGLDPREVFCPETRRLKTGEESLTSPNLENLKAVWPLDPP
The note with it: protein: recombinant; tags: N-terminal GST; dsDNA, one strand shown. A digest of the protocol: as §1

In another assay the target is T8, ETS2 (Homo sapiens, UniProt P15036 1-469).
T8 sequence: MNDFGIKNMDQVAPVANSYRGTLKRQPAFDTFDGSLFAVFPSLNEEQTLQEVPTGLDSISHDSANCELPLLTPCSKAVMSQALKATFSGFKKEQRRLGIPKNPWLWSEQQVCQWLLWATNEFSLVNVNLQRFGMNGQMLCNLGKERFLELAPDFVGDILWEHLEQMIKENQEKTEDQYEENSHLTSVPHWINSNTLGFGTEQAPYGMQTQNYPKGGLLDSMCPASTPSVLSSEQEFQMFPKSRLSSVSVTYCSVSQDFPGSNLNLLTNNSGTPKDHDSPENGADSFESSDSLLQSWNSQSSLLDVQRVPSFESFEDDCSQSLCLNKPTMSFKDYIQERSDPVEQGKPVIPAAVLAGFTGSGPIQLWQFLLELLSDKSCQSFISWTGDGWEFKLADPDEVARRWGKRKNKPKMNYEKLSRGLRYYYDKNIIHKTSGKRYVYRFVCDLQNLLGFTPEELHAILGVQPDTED
The note with it: protein: recombinant; tags: N-terminal GST; dsDNA, one strand shown. The method, boiled down:
as §1

A further assay has as its target T9, SPDEF (Homo sapiens, UniProt O95238 1-335).
T9 sequence: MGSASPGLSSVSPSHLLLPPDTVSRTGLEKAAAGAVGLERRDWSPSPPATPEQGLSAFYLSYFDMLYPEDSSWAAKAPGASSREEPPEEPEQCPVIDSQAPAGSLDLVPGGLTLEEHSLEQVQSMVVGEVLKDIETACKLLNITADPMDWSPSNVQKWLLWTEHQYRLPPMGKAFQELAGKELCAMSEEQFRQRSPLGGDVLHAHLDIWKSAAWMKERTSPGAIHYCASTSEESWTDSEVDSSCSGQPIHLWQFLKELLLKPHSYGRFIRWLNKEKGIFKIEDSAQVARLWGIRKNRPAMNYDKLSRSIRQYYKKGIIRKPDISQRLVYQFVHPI
Conditions: protein: recombinant; tags: N-terminal GST; dsDNA, one strand shown. A digest of the protocol: as §1

Another assay concerns the target T10, ETV7 (Homo sapiens, UniProt Q9Y603 1-341).
T10 sequence: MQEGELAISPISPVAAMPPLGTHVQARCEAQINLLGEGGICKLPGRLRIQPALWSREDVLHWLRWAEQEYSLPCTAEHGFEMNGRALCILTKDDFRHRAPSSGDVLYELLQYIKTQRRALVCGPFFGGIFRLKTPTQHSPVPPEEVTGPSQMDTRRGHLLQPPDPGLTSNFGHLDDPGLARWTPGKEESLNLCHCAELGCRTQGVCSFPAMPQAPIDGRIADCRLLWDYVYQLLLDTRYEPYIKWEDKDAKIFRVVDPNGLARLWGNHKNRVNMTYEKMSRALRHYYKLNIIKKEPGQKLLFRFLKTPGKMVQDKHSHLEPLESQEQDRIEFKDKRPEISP
Conditions: protein: recombinant; tags: N-terminal GST; dsDNA, one strand shown. A digest of the protocol: as §1

A further assay has as its target T11, ELF5 (Homo sapiens, UniProt Q9UKW6-2 1-255).
T11 sequence: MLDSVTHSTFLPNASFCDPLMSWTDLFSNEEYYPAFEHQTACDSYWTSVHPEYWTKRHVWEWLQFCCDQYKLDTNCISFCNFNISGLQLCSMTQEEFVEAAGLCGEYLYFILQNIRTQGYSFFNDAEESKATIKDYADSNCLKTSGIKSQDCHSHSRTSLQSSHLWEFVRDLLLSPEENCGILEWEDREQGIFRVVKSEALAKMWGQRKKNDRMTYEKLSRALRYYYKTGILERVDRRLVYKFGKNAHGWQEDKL
Conditions: protein: recombinant; tags: N-terminal GST; dsDNA, one strand shown. A digest of the protocol:
as §1

The next assay has as its target T12, ETV3 (Homo sapiens, UniProt P41162-2 1-143).
T12 sequence: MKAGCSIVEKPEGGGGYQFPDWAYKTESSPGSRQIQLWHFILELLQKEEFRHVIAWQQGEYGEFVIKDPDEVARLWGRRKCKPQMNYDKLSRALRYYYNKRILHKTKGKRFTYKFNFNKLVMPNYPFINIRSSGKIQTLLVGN
Conditions: protein: recombinant; tags: N-terminal GST; dsDNA, one strand shown. A digest of the protocol: as §1

A further assay deals with ETV6 (Homo sapiens, UniProt P41212 1-452). The note with it: protein: recombinant; tags: N-terminal GST; dsDNA, one strand shown. A digest of the protocol:
as §1

Sequence of ELF4 (Q99607 whole entry): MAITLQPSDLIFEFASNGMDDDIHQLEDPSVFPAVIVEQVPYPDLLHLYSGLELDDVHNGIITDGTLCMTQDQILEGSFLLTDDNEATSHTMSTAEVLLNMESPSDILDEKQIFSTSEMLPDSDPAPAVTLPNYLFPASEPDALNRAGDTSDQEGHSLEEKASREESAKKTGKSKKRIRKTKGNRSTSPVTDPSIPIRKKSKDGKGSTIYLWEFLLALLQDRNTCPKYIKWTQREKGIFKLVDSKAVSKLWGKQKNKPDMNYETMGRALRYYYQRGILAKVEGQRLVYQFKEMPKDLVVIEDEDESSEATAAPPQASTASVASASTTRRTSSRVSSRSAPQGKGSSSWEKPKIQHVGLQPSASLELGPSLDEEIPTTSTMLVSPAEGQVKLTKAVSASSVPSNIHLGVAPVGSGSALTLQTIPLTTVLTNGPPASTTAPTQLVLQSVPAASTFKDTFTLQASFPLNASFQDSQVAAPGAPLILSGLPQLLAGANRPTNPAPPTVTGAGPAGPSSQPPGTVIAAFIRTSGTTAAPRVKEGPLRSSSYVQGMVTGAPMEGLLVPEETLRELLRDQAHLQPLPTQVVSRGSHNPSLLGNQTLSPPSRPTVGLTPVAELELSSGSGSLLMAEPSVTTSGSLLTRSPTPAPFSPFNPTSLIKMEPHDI
Sequence of ETV5 (P41161 whole entry): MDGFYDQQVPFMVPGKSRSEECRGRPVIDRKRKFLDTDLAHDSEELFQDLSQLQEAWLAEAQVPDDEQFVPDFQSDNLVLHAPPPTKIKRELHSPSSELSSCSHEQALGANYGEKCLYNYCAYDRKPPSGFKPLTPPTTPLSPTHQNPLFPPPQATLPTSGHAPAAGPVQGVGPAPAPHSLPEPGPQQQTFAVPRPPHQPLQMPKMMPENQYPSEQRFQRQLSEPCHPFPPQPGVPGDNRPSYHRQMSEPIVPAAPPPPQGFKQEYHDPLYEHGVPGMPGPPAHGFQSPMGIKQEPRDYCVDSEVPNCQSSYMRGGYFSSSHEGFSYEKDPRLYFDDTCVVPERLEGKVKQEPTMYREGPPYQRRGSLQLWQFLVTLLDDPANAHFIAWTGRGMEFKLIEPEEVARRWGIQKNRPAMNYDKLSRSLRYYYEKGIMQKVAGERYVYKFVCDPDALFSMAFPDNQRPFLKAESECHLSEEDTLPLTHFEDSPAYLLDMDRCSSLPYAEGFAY
Sequence of HSF1 (Q00613 whole entry): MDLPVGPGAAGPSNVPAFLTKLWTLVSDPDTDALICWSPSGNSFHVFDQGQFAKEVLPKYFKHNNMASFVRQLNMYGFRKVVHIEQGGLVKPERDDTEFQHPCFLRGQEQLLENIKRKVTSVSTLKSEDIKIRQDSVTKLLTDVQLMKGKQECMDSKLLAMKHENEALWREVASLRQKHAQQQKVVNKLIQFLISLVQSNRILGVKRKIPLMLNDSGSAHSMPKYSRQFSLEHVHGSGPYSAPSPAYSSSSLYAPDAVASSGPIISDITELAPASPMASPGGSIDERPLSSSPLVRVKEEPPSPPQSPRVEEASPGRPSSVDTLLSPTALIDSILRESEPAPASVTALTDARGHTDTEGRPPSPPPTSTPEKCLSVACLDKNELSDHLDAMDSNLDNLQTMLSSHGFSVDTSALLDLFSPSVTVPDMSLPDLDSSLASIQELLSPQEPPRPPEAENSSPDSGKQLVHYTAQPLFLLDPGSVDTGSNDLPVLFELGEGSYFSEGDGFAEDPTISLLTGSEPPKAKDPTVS
Sequence of ETV1 (P50549 whole entry): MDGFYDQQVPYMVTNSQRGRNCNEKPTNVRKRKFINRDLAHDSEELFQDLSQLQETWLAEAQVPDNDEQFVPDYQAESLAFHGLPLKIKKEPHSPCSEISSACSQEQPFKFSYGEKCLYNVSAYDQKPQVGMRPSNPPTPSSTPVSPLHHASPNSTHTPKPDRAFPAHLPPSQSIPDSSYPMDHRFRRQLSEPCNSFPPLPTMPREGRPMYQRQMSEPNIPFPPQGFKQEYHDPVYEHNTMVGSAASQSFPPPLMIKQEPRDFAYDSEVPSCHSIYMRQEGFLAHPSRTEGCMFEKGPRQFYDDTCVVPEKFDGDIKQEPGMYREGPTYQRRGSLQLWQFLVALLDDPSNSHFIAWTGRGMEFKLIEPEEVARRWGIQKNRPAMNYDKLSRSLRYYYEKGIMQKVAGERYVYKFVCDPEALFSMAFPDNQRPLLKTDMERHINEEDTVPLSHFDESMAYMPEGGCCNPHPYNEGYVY
Sequence of CRX (O43186 whole entry): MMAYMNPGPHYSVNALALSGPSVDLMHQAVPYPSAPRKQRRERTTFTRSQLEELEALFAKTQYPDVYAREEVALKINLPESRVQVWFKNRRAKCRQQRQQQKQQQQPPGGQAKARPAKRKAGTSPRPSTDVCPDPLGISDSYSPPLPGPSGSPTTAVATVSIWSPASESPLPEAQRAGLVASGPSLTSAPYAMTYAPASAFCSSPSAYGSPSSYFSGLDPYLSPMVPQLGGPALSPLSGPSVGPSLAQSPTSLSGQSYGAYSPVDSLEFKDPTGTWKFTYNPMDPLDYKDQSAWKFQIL
Sequence of ETV6 (P41212 whole entry): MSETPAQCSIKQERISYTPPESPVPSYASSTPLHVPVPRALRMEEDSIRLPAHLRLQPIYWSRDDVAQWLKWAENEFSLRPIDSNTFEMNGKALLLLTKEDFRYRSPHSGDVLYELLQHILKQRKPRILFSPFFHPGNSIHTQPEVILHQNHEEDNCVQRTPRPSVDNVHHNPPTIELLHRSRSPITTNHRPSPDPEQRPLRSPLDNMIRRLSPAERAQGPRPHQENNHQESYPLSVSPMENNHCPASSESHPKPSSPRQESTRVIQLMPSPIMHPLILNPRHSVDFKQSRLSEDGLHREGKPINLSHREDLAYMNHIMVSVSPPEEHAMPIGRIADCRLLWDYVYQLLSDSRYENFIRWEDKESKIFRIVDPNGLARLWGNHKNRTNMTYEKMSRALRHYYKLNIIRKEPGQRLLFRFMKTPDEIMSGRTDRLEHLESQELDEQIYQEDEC

In the case of CTTTAT, the binding signal is 1.17 fold enrichment (6-mer frequency, TF over GST control) with FEV; 1.21 fold enrichment (6-mer frequency, TF over GST control) in the assay with ETV5; 1.23 fold enrichment (6-mer frequency, TF over GST control) with HSF1; 1.21 fold enrichment (6-mer frequency, TF over GST control) with SPIC; 1.19 fold enrichment (6-mer frequency, TF over GST control) with ELF4; 1.29 fold enrichment (6-mer frequency, TF over GST control) in the assay with ELK4. For the same sequence, the binding signal with ETV2 is 1.29 fold enrichment (6-mer frequency, TF over GST control); with ELF3 it was 1.21 fold enrichment (6-mer frequency, TF over GST control); with CRX it was 1.65 fold enrichment (6-mer frequency, TF over GST control); with ETV1 it was 1.22 fold enrichment (6-mer frequency, TF over GST control); in the assay with ERF it was 1.08 fold enrichment (6-mer frequency, TF over GST control); in the assay with ETV3L it was 1.22 fold enrichment (6-mer frequency, TF over GST control). In addition, the binding signal in the assay with ETS2 was 1.29 fold enrichment (6-mer frequency, TF over GST control); with SPDEF it was 1.14 fold enrichment (6-mer frequency, TF over GST control); with ETV7, 1.31 fold enrichment (6-mer frequency, TF over GST control); with ELF5, 1.13 fold enrichment (6-mer frequency, TF over GST control); with ETV3 it was 1.19 fold enrichment (6-mer frequency, TF over GST control); with ETV6, 1.23 fold enrichment (6-mer frequency, TF over GST control).
